# Shown is part of a subset that was picked to be rich in the strongest signals.
# Columns and labels:
# Assay in all cases: glycan array binding signal (z-score within array); higher = stronger binding
# Conditions in all cases: glycan notation: IUPAC condensed, linker removed
# [1] = target: Fuc(a1-2)Gal(b1-4)GlcNAc
# Procedure, shortened: (§1)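 Glycan array data were curated from 3228 arrays in the Consortium for Functional Glycomics database and kept only where the protein sequence was available. Glycan names were converted to IUPAC-condensed notation, and columns mapping to the same glycan were averaged. The binding signal is a within-array Z-score, averaged across arrays of the same protein sequence at different concentrations or buffers and across linkers. Negative Z-scores can be read as non-binding.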
# [2] = target: Fuc(a1-2)Gal(b1-4)GlcNAc(b1-2)Man(a1-3)[Fuc(a1-2)Gal(b1-4)GlcNAc(b1-2)Man(a1-6)]Man(b1-4)GlcNAc(b1-4)[Fuc(a1-6)]GlcNAc
# Procedure, shortened: as §1
# [3] = target: Fuc(a1-2)Gal6S(b1-3)GlcNAc
# Procedure, shortened: as §1
# [4] = target: Fuc(a1-2)Gal6S(b1-3)GlcNAc6S
# Procedure, shortened: as §1
# [5] = target: Fuc(a1-2)[Gal(a1-3)]Gal
# Procedure, shortened: as §1
# [6] = target: Fuc(a1-2)[Gal(a1-3)]Gal(b1-3)GlcNAc
# Procedure, shortened: as §1
# [7] = target: Fuc(a1-2)[Gal(a1-3)]Gal(b1-3)GlcNAc(b1-2)Man(a1-3)[Fuc(a1-2)[Gal(a1-3)]Gal(b1-3)GlcNAc(b1-2)Man(a1-6)]Man(b1-4)GlcNAc(b1-4)[Fuc(a1-6)]GlcNAc
# Procedure, shortened: as §1
# [8] = target: Fuc(a1-2)[Gal(a1-3)]Gal(b1-4)GlcNAc(b1-6)GalNAc
# Procedure, shortened: as §1
# [9] = target: Fuc(a1-2)[GalNAc(a1-3)]Gal(b1-3)GlcNAc(b1-2)Man(a1-3)[Fuc(a1-2)[GalNAc(a1-3)]Gal(b1-3)GlcNAc(b1-2)Man(a1-6)]Man(b1-4)GlcNAc(b1-4)[Fuc(a1-6)]GlcNAc
# Procedure, shortened: as §1
# [10] = target: Fuc(a1-2)[GalNAc(a1-4)]Gal(b1-4)GlcNAc
# Procedure, shortened: as §1
# [11] = target: Fuc(a1-3)[Gal(b1-4)]GlcNAc
# Procedure, shortened: as §1
# [12] = target: Fuc(a1-3)[Gal(b1-4)]GlcNAc(b1-6)GalNAc
# Procedure, shortened: as §1
# [13] = target: Gal(a1-3)Gal(b1-3)GlcNAc
# Procedure, shortened: as §1
# [14] = target: Gal(a1-3)Gal(b1-3)GlcNAc(b1-2)Man
# Procedure, shortened: as §1
# [15] = target: Gal(a1-3)Gal(b1-3)GlcNAc(b1-2)Man(a1-3)[Gal(a1-3)Gal(b1-3)GlcNAc(b1-2)Man(a1-6)]Man(b1-4)GlcNAc(b1-4)GlcNAc
# Procedure, shortened: as §1
# [16] = target: Gal(a1-3)Gal(b1-3)GlcNAc(b1-3)GalNAc
# Procedure, shortened: as §1
# [17] = target: Gal(a1-3)Gal(b1-4)GlcNAc(b1-2)Man(a1-3)[Gal(a1-3)Gal(b1-4)GlcNAc(b1-2)Man(a1-6)]Man(b1-4)GlcNAc(b1-4)GlcNAc
# Procedure, shortened: as §1
# [18] = target: Gal(a1-3)Gal(b1-4)[Fuc(a1-3)]GlcNAc
# Procedure, shortened: as §1
# [19] = target: Gal(a1-3)GalNAc
# Procedure, shortened: as §1
# [20] = target: Gal(a1-3)[Gal(a1-4)]Gal(b1-4)GlcNAc
# Procedure, shortened: as §1
# [21] = target: Gal(b1-3)GalNAc(b1-3)Gal
# Procedure, shortened: as §1
# [22] = target: Gal(b1-3)GlcNAc(b1-2)Man(a1-3)[Gal(b1-3)GlcNAc(b1-2)Man(a1-6)]Man(b1-4)GlcNAc(b1-4)[Fuc(a1-6)]GlcNAc
# Procedure, shortened: as §1
# [23] = target: Gal(b1-3)GlcNAc(b1-3)Gal(b1-4)GlcNAc(b1-2)[Gal(b1-3)GlcNAc(b1-3)Gal(b1-4)GlcNAc(b1-6)]Man(a1-6)[Gal(b1-3)GlcNAc(b1-3)Gal(b1-4)GlcNAc(b1-2)Man(a1-3)]Man(b1-4)GlcNAc(b1-4)[Fuc(a1-6)]GlcNAc
# Procedure, shortened: as §1
# [24] = target: Gal(b1-3)GlcNAc6S
# Procedure, shortened: as §1
# [25] = target: Gal(b1-3)[Fuc(a1-4)]GlcNAc
# Procedure, shortened: as §1
# [26] = target: Gal(b1-3)[Fuc(a1-4)]GlcNAc(b1-6)GalNAc
# Procedure, shortened: as §1
# [27] = target: Gal(b1-4)GlcNAc(b1-2)Man
# Procedure, shortened: as §1
# [28] = target: Gal(b1-4)GlcNAc(b1-2)[Gal(b1-4)GlcNAc(b1-4)]Man(a1-3)[GlcNAc(b1-4)][Gal(b1-4)GlcNAc(b1-2)[Gal(b1-4)GlcNAc(b1-6)]Man(a1-6)]Man(b1-4)GlcNAc(b1-4)GlcNAc
# Procedure, shortened: as §1
# [29] = target: Gal(b1-4)GlcNAc(b1-3)Gal(b1-4)GlcNAc
# Procedure, shortened: as §1
# [30] = target: Gal(b1-4)GlcNAc(b1-6)Gal(b1-4)GlcNAc
# Procedure, shortened: as §1
# [31] = target: Gal3S(b1-4)Glc
# Procedure, shortened: as §1
binder,measurement,setting,value
FimA-N2 (Actinomyces oris) (protein) MHHHHHHSSGVDLGTENLYFQSNAWIYDVNVYPKNEAIDVDKTIQAQKLNGYGVGSLIKFPVESTAPTLDAKSFYKYFQLKDTLDERLSEVTATDVSLEGTPLQPTDYKVETKQQTVTVTFTAEGLKKIKAAPGKKVSAVFQGKVTKAGNGAITNRAQVISDTLYAEQPPTPETPPTDPENPPTSDEVISRWGDLSIKKVDTHQQGQTKA,glycan array binding signal (z-score),[1],0.416
same,glycan array binding signal (z-score),[2],2.43
same,glycan array binding signal (z-score),[3],1.35
same,glycan array binding signal (z-score),[4],3.98
same,glycan array binding signal (z-score),[5],1.78
same,glycan array binding signal (z-score),[6],-0.75
same,glycan array binding signal (z-score),[7],-0.838
same,glycan array binding signal (z-score),[8],2.61
same,glycan array binding signal (z-score),[9],-0.909
same,glycan array binding signal (z-score),[10],0.482
same,glycan array binding signal (z-score),[11],-0.144
same,glycan array binding signal (z-score),[12],-0.225
same,glycan array binding signal (z-score),[13],1.02
same,glycan array binding signal (z-score),[14],2.25
same,glycan array binding signal (z-score),[15],0.101
same,glycan array binding signal (z-score),[16],-0.826
same,glycan array binding signal (z-score),[17],-1.06
same,glycan array binding signal (z-score),[18],-1.47
same,glycan array binding signal (z-score),[19],-0.66
same,glycan array binding signal (z-score),[20],2.77
same,glycan array binding signal (z-score),[21],-0.678
same,glycan array binding signal (z-score),[22],2.23
same,glycan array binding signal (z-score),[23],3.71
same,glycan array binding signal (z-score),[24],-0.106
same,glycan array binding signal (z-score),[25],0.004
same,glycan array binding signal (z-score),[26],-0.651
same,glycan array binding signal (z-score),[27],-0.413
same,glycan array binding signal (z-score),[28],-0.356
same,glycan array binding signal (z-score),[29],1.55
same,glycan array binding signal (z-score),[30],-0.5
same,glycan array binding signal (z-score),[31],0.216
